Results filed as inconclusive are left out. Calls of active or inactive are those of the source. Unless noted, calls come from the whole dose curve; as a rule, active = well fitted curve in the direction sought with a large enough effect; inconclusive = small, poorly fitted or top-dose-only effect, or another doubt; inactive = no such curve, though single readings can be large; an effect the other way counts as inactive or inconclusive.
Columns and labels:
[1] = NCATS anti-infectives library activity on HEK293 viability as a counter-qHTS vs the C. elegans viability qHTS (AID 1745854);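 note: HEK293 cells exposed to compounds for 24 hr before the viability read; % is set by controls: 0 for no effect and ±100 for the full control effect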
Method in brief: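 HEK293 cells (1,500/well) exposed 24 hr at 37C to 1:5 titrations, up to 41.7 uM final; counter-screen to a C. elegans viability qHTS. Viability by CellTiter-Glo luminescence after 10 min at room temperature; digitonin as control.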

[2] = target: Glutathione peroxidase 1 (Homo sapiens) (UniProt P07203); test: Primary qHTS Assay for Inhibitors of Recombinant Selenoprotein Glutathione Peroxidase 1 (GPX1) (AID 1845191); note: nearly all actives have a fitted effect of over 65% in size
Method in brief: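 Recombinant GPX1 (10 nM final) was preincubated with compound for 30 min at room temperature, then reacted with 1 mM GSH, 0.5 mM CHP, 0.5 mM NADPH and 100 nM glutathione reductase; NADPH fluorescence (340/450 nm) was read at 0 and 15 min.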

[3] = target: Phospholipid hydroperoxide glutathione peroxidase GPX4 (Homo sapiens) (UniProt P36969); test: Primary qHTS Assay for Inhibitors of Recombinant Selenoprotein Glutathione Peroxidase 4 (GPX4) (AID 1845192); note: nearly all actives have a fitted effect of over 65% in size
Method in brief: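 GR-coupled readout: 100 nM GR, 1 mM GSH, 0.5 mM NADPH; NADPH fluorescence (ex 340/em 450 nm) read at t=0 and after 15 min RT. GPX4 200 nM, preincubated 30 min with compound; substrate 0.5 mM CHP.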

[4] = Viability counterscreen for antagonist of constitutive androstane receptor (CAR) against the NCATS DSHEA and TCM libraries (AID 1794837);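 note: compound exposure lasted 24 h before viability reading; 0% is about no effect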
Method in brief: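 Viability was measured by CellTiter-Fluor fluorescence (405/540 nm, 1 hr) in HepG2-CYP2B6-hCAR cells. Cells were co-treated 24 hr with 48 uM CITCO (final), antagonist mode, and test substances.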

[5] = Viability counterscreen for agonist of constitutive androstane receptor (CAR) against the NCATS DSHEA and TCM libraries (AID 1794838); note: 0% is about no effect
Method in brief: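 Cell viability, from CellTiter-Fluor fluorescence (405/540 nm), was scored after a 24 h, 37C exposure of HepG2 cells carrying CYP2B6 reporter and hCAR to test substances in presence of 0.75 uM PK11195.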

[6] = target: Nuclear receptor subfamily 1 group I member 3 (Homo sapiens) (UniProt Q14994); test: Primary qHTS for agonist of constitutive androstane receptor (CAR) against the NCATS DSHEA and TCM libraries (AID 1794839);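 note: HepG2 cells expressing human CAR with a CYP2B6 reporter plus PK11195 antagonist; luciferase reporter luminescence read with ONE-Glo; 0% is about no effect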
Method in brief: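 Agonist mode in presence of hCAR antagonist PK11195 (0.75 µM final): test substances, 24 h, 37 °C, on HepG2-CYP2B6-hCAR cells. Same-well readouts: fluorescence viability, then ONE-Glo luminescence; CITCO as reference agonist.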

[7] = HepG2 viability counterscreen (readout 2: ATP content) against the NCATS DSHEA and TCM libraries (AID 1794840);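 note: HepG2 cells exposed to substances for about 24 h; 0% is about no effect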
Method in brief: (§1)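 Readout 1: cellular protease activity, GF-AFC substrate (25 uM final, 30 min, fluorescence 380/510 nm). Readout 2: ATP content by CellTiter-Glo luminescence after 30 min at RT. Both follow ~24 h exposure of HepG2 cells (1,000/well) to substances.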

[8] = HepG2 viability counterscreen (readout 1: protease activity) against the NCATS DSHEA and TCM libraries (AID 1794841);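 note: cells exposed to compounds for about 24 h before the protease read; 0% is about no effect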
Method in brief: as §1

[9] = target: Cytochrome P450 3A4 (Homo sapiens) (UniProt P08684); test: qHTS for inhibitors of CYP3A4 against the NCATS DSHEA and TCM libraries (AID 1919971);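 note: % is set by controls: 0 for no effect and ±100 for the full control effect; inhibition lowers luminescence from luciferin made by CYP3A4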
Method in brief: (§2)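 Luminescent P450-Glo format: compounds preincubated 15 min with enzyme and luciferin substrate, reaction run 30-45 min after NADPH regeneration solution. Intraplate controls: ketoconazole for CYP3A4 and CYP2C19, sulfaphenazole for CYP2C9.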

[10] = target: Cytochrome P450 2D6 (Homo sapiens) (UniProt P10635); test: qHTS for inhibitors of CYP2D6 against the NCATS DSHEA and TCM libraries (AID 1919972); note: % is set by controls: 0 for no effect and ±100 for the full control effect
Method in brief: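 Luminescent P450-Glo read-out of CYP2D6 turnover of a luciferin substrate after NADPH-driven reaction of 30-45 min at room temperature. Compounds were first preincubated 15 min with enzyme at titrated concentrations; quinidine was the intraplate control.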

[11] = target: Cytochrome P450 2C19 (Homo sapiens) (UniProt P33261); test: qHTS for inhibitors of CYP2C19 against the NCATS DSHEA and TCM libraries (AID 1919974);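 note: luminescence from luciferin released by CYP2C19 oxidation of a pro-luciferin substrate; % is set by controls: 0 for no effect and ±100 for the full control effect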
Method in brief: as §2

[12] = KB-3-1 P-gp reporter qHTS against the NCATS DSHEA and TCM libraries (AID 1919975); note: 0% is about no effect
Method in brief: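 Cell viability by CellTiter-Glo luminescence following ~72 h compound exposure (concentration-response). Uses parental, non-P-gp-overexpressing KB-3-1 line, 500 cells/well in DMEM/10% FBS, attached ~4 h before dosing.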

[13] = target: Cytochrome P450 1A2 (Homo sapiens) (UniProt P05177); test: qHTS for inhibitors of CYPIA2 against the NCATS DSHEA and TCM libraries (AID 1919976);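 note: light from luciferin formed by CYP1A2 from a pro-luciferin substrate; series mostly up to about 37 µM; % is set by controls: 0 for no effect and ±100 for the full control effect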
Method in brief: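 Human CYP1A2 with pro-luciferin substrate (typically 100 mM KPO4), 15 min preincubation with compound, then 1x NADPH regeneration for 30-45 min at room temperature in the dark. Luciferin quantified by luciferase luminescence; furafylline intraplate control.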

[14] = qHTS Counterscreen for compound interference against the NCATS DSHEA and TCM libraries (AID 1919978); conditions: firefly luciferase detection reagent interference, luminescence;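 note: compounds preincubated with 1 µM D-luciferin or buffer before detection reagent; % of control where 0% means no effect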
Method in brief: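 With 1 uM D-luciferin or phosphate buffer only, compounds at final 19.5 nM–39.8 uM were incubated for 15 min at room temperature. Luciferase detection reagent was then added, and luminescence was measured after a further 30 min at room temperature.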

[15] = Dual reporter qHTS for agonist of Pregnane X Receptor (hPXR) against the NCATS DSHEA and TCM libraries: Fluorescence readout (AID 1920058); note: 0% is about no effect
Method in brief: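 hPXR-Luc HepG2 cells, 2000/well in charcoal-stripped serum, attached 5 h, dosed for ~24 h at 37 °C. Fluorescence read is CellTiter-Fluor viability (Ex/Em 405/540 nm); rifampicin positive, tetraoctyl ammonium bromide (92 µM) cytotoxicity controls.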

[16] = target: Nuclear receptor subfamily 1 group I member 2 (Homo sapiens) (UniProt O75469); test: Dual reporter qHTS for agonist of Pregnane X Receptor (hPXR) against the NCATS DSHEA and TCM libraries: Luminescence readout (AID 1920059); note: 0% is about no effect
Method in brief: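 hPXR-LucHepG2 cells in phenol red-free DMEM with 5% charcoal-stripped FBS, 2000 cells/well, attached 5 h, then exposed 24 h at 37C to compounds; rifampicin as positive agonist control (2.8 nM–92 uM). Luciferase luminescence read.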

[17] = target: Nuclear receptor subfamily 1 group I member 2 (Homo sapiens) (UniProt O75469); test: Dual reporter qHTS for antagonist of Pregnane X Receptor (hPXR) against the NCATS DSHEA and TCM libraries: Luminescence Readout (AID 1920060);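 note: HepG2 cells carrying hPXR luciferase reporter stimulated with rifampicin at 2 µM; 0% is about no effect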
Method in brief: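 HepG2 hPXR-Luc, 2000 cells/well, charcoal-stripped FBS medium; 5 h attach; RIF 2 uM final; 24 h 37C/5% CO2; CellTiter-Fluor 1 h, fluor 405/540; ONE-Glo 30 min RT, lum.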

[18] = target: Cytochrome P450 3A4 (Homo sapiens) (UniProt P08684); test: qHTS Assay for Inhibitors and Substrates of Cytochrome P450 3A4 (AID 884); note: series mostly up to about 57 µM; % is set by controls: 0 for no effect and ±100 for the full control effect; nearly all actives have a fitted effect of over 50% in size
Method in brief: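 20 nM human CYP3A4 with 25 uM Luciferin-PPXE (at KM) in 200 mM KPO4, preincubated 10 min with compound; NADPH regeneration started a 60 min RT reaction. Luciferin detected by luminescence, normalized to 57 uM ketoconazole as full inhibition.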

[19] = Confirmation and Secondary Assay for Modulators of Hemoglobin Beta Chain Splicing at IVS2 654 locus (AID 910); note: % of control where 0% means no effect
Method in brief: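 HeLa cells stably carrying EGFP interrupted by mutant beta-globin IVS2-654 intron (CMV-driven) were treated with compound for 2 days at 37C; corrected splicing was scored as total peak GFP intensity per well (488 nm excitation, 500-520 nm emission).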

[20] = Confirmation and Secondary Assay for Modulators of Hemoglobin Beta Chain Splicing at IVS2 705 locus (AID 930);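 note: HeLa cells stably expressing the EGFP-705 splicing reporter; GFP fluorescence per well restored by corrected splicing of the IVS2-705 intron in EGFP; series mostly up to about 46 µM; % of control where 0% means no effect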
Method in brief: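 Read-out: total peak GFP fluorescence per well (488 nm excitation, 500-520 nm emission) by laser-scanning cytometry. Cells: HeLa EGFP-705 splicing reporter, 2 days compound exposure in Optimem/2% FCS.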

[21] = target: Cytochrome P450 2C9 (Homo sapiens) (UniProt P11712); test: qHTS for inhibitors of CYP2C9 against the NCATS DSHEA and TCM libraries (AID 1919973); note: potency is the fitted concentration of half-maximal effect
Method in brief: as §2

[22] = NCATS anti-infectives library activity on the primary C. elegans qHTS viability assay (AID 1745855; calls by dose curve; note: potency is the fitted concentration of half-maximal effect)
Method in brief: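 Viability read-out is GFP fluorescence of PE254-GFP-FLuc C. elegans, measured by laser cytometry (488 nm) at day 0, 3 and 7. Ten L1 worms per well were incubated 7 days at 21 °C with compounds and bacterial capsules in S medium.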

Chain of Glutathione peroxidase 1 (Homo sapiens) (P07203 whole entry, looked up): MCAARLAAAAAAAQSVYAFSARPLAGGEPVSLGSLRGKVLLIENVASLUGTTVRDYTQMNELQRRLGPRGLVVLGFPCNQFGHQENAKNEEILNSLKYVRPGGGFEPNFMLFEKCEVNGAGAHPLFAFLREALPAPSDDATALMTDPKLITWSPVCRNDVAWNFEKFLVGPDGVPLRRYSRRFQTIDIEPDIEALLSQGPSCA
Chain of Nuclear receptor subfamily 1 group I member 2 (Homo sapiens) (O75469 whole entry, looked up): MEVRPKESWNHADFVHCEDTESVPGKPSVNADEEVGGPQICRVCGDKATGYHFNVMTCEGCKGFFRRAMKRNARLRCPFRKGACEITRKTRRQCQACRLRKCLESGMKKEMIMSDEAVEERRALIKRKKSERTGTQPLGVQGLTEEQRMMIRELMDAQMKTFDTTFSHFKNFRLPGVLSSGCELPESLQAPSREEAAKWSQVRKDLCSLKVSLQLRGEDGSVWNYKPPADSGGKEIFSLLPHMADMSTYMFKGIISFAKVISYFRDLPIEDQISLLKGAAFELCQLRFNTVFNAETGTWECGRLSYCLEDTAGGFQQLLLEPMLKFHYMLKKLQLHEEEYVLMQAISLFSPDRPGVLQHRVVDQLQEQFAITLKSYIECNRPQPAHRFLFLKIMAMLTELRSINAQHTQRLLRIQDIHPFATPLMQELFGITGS
Chain of Nuclear receptor subfamily 1 group I member 3 (Homo sapiens) (Q14994 whole entry, looked up): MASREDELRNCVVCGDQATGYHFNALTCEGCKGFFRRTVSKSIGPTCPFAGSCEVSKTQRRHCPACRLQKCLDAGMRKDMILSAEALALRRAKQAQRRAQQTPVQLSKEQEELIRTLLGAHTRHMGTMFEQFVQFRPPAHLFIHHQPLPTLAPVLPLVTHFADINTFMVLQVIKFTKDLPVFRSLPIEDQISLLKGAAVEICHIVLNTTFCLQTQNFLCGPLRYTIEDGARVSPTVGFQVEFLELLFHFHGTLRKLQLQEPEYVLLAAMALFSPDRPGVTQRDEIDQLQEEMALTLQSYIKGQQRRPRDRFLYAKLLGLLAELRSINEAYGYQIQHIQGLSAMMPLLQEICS
Chain of Cytochrome P450 2C19 (Homo sapiens) (P33261 whole entry, looked up): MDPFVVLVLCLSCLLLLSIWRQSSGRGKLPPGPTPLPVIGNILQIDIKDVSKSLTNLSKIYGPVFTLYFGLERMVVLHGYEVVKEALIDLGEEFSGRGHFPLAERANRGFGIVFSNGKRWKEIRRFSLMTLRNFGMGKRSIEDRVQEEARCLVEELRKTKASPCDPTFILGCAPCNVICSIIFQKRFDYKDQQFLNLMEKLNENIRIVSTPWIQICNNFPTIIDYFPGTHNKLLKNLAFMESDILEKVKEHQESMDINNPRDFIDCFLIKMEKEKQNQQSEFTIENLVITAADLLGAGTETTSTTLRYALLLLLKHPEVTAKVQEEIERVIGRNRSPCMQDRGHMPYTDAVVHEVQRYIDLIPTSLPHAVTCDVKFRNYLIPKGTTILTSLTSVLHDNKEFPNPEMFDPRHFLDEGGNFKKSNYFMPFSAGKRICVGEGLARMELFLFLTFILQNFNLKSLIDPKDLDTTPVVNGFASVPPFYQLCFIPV
Chain of Cytochrome P450 3A4 (Homo sapiens) (P08684 whole entry, looked up): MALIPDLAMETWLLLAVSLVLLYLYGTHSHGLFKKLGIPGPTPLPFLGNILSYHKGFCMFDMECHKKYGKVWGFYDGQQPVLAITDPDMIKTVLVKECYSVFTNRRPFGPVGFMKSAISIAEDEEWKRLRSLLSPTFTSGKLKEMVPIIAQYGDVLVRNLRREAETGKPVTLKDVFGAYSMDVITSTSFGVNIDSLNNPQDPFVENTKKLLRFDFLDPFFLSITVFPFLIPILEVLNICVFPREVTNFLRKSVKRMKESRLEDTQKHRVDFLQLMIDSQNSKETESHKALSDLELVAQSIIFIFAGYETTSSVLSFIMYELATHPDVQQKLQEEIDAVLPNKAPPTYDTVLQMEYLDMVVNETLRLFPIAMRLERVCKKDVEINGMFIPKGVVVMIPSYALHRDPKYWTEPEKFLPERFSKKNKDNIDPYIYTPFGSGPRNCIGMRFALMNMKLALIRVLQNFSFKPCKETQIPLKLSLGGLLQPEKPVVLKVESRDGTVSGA
Chain of Phospholipid hydroperoxide glutathione peroxidase GPX4 (Homo sapiens) (P36969 whole entry, looked up): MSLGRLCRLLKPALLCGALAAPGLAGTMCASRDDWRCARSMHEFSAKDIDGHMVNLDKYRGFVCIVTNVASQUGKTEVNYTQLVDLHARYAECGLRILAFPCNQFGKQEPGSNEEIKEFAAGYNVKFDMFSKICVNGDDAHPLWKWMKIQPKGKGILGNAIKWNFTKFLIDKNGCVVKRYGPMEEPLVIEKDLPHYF
Chain of Cytochrome P450 2D6 (Homo sapiens) (P10635 whole entry, looked up): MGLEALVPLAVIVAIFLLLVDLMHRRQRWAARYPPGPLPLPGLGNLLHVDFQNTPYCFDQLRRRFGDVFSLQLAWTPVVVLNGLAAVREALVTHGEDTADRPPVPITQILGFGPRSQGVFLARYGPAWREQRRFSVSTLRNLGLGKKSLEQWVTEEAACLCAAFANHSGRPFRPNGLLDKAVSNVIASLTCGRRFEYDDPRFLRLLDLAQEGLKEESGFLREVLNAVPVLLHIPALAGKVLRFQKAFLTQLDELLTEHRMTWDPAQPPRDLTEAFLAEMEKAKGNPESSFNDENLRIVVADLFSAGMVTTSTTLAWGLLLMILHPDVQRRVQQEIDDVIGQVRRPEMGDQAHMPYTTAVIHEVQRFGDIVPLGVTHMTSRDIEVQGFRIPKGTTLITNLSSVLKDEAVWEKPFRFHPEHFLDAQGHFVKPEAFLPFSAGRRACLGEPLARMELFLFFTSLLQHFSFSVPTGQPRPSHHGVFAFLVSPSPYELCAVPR
Chain of Cytochrome P450 1A2 (Homo sapiens) (P05177 whole entry, looked up): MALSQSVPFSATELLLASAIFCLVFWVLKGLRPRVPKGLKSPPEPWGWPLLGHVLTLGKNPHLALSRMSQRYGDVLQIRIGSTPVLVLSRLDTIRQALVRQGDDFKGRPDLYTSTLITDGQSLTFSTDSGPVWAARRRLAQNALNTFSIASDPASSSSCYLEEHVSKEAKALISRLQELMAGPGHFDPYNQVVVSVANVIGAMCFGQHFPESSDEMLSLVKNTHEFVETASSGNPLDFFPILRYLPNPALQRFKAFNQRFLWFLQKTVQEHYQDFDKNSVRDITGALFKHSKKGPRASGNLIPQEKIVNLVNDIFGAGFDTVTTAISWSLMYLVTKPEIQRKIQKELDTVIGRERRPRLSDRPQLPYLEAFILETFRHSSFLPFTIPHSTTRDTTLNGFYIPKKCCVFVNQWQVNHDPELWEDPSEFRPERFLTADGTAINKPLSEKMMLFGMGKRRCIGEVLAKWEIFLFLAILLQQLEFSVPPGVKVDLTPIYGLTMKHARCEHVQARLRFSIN
Chain of Cytochrome P450 2C9 (Homo sapiens) (P11712 whole entry, looked up): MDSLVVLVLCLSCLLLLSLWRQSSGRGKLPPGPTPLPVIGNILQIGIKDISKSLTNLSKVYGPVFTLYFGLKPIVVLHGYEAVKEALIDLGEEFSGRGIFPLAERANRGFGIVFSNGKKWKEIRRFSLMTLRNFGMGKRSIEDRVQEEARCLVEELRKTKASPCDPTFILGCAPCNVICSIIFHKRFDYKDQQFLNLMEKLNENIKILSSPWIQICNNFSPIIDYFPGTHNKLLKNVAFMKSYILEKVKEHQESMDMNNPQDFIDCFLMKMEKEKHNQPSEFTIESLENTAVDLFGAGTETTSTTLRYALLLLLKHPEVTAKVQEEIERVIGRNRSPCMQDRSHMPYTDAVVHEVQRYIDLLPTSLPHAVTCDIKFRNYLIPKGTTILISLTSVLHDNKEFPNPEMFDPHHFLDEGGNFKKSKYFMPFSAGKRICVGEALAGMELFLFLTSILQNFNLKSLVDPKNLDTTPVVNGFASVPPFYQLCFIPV

O=C1O[C@H]2[C@H](OC(O)[C@@H]2O)[C@@H]1O (some centres not stated)
inactive: Potency [1] | Potency [2] | Potency [3]

O=C(/C=C/c1ccc(O)c(O)c1)O[C@@H]1CC(O)(C(=O)O)C[C@@H](OC(=O)/C=C/c2ccc(O)c(O)c2)C1O (some centres not stated)
inactive: Potency [1] | outcome [4] | outcome [5] | Potency [6] | outcome [7] | outcome [8] | Potency [9] | Potency [10] | Potency [11] | outcome [12] | Potency [13] | max response [14] 3.46% | outcome [15] | Potency [16] | outcome [17]

O=C1CC(c2ccccc2)Oc2ccccc21 (configuration not stated)
inactive: Potency [18] | Potency [19] | Potency [20] | Potency [1]

O=C(/C=C/c1ccc(O)c2c1[C@H](C(=O)O)[C@@H](c1ccc(O)c(O)c1)O2)O[C@H](Cc1ccc(O)c(O)c1)C(=O)O
inactive: Potency [1] | outcome [4] | outcome [5] | Potency [6] | outcome [7] | Potency [10] | Potency [11] | outcome [12] | Potency [13] | max response [14] -1.18% | outcome [15] | Potency [16] | outcome [17]
active: Potency [21] 14.1 µM

COC[C@H]1C[C@@H](c2ncc(-c3ccc4c(c3)COc3cc5c(ccc6[nH]c([C@@H]7CC[C@H](C)N7C(=O)[C@@H](NC(=O)OC)C(C)C)nc65)cc3-4)[nH]2)N(C(=O)[C@H](NC(=O)OC)c2ccccc2)C1
inactive: Potency [1] | Potency [2]

CC(C)c1nc(CN(C)C(=O)N[C@@H](CCN2CCOCC2)C(=O)N[C@H](CC[C@H](Cc2ccccc2)NC(=O)OCc2cncs2)Cc2ccccc2)cs1
inactive: Potency [1] | Potency [2] | Potency [3]
active: Potency [22] 23 µM

From PubChem BioAssay (NCATS)
